# Source: PubChem BioAssay AID504381 (The Scripps Research Institute Molecular Screening Center, 2011)
# A number with no mark means an inactive call. The rule behind the calls is not given here.
# System: BZP Rat Brain Site
# Experiment: radioligand displacement at receptors and transporters – biochemical, PDSP panel, Set 2, late-stage follow-up (AID 504381)
# Conditions: PDSP radioligand binding panel, at 10 µM, stronger effect = higher value
smiles,measurement,value
CC(=O)c1ccc2c(c1)Nc1ccccc1S2,inhibition,11.4%
